In PMC5540273 (PLoS ONE, 2017):

Legend:
Settings in all cases: concentration: 1 μM, replicates: in singlicate; n = 1
FYN = test system: FYN
GAK = test system: GAK
GCN2(Kin.Dom.2,S808G) = test system: T1, GCN2(Kin.Dom.2,S808G)
T1 construct: gene EIF2AK4

GRK1 = test system: GRK1
GRK2 = test system: T2, GRK2
T2 construct: gene ADRBK1

GRK3 = test system: T3, GRK3
T3 construct: gene ADRBK2

GRK4 = test system: GRK4
GRK7 = test system: GRK7
GSK3A = test system: GSK3A
GSK3B = test system: GSK3B
HASPIN = test system: T4, HASPIN
T4 construct: gene GSG2

HCK = test system: HCK
HIPK1 = test system: HIPK1
HIPK2 = test system: HIPK2
HIPK3 = test system: HIPK3
HIPK4 = test system: HIPK4
HPK1 = test system: HPK1
HUNK = test system: HUNK
ICK = test system: ICK
IGF1R = test system: IGF1R
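Also: KINOMEscan kinase panel screen.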

Row | SMILES | %Inh (FYN) [%] | %Inh (GAK) [%] | %Inh (GCN2(Kin.Dom.2,S808G)) [%] | %Inh (GRK1) [%] | %Inh (GRK2) [%] | %Inh (GRK3) [%] | %Inh (GRK4) [%] | %Inh (GRK7) [%] | %Inh (GSK3A) [%] | %Inh (GSK3B) [%] | %Inh (HASPIN) [%] | %Inh (HCK) [%] | %Inh (HIPK1) [%] | %Inh (HIPK2) [%] | %Inh (HIPK3) [%] | %Inh (HIPK4) [%] | %Inh (HPK1) [%] | %Inh (HUNK) [%] | %Inh (ICK) [%] | %Inh (IGF1R) [%]
1 | CN(c1ccc(NC(=O)N2CCN(CCCN3CCOCC3)CC2)cc1)c1ccnc(Nc2ccc(CS(C)(=O)=O)cc2)n1.Cl [GW830899] | 18 | 59 | 0 | 0 | 0 | 0 | 43 | 0 | 0 | 0 | 0 | 12 | 45 | 0 | 0 | 20 | 47 | 0 | 95.9 | 1
2 | Cc1cc(-c2c(-c3ccc(F)cc3)ncn2CCCN2CCOCC2)nc(N)n1 [SB-222517] | 0 | 5 | 0 | 31 | 0 | 4 | 20 | 0 | 0 | 32 | 0 | 27 | 44 | 0 | 18 | 0 | 12 | 0 | 0 | 10
3 | CCNc1nccc(-c2c(-c3ccc(F)cc3)ncn2C2CCN(C)CC2)n1 | 0 | 57 | 0 | 0 | 0 | 0 | 0 | 0 | 21 | 0 | 0 | 0 | 39 | 70 | 66 | 0 | 0 | 0 | 0 | 0
4 | CN(C)c1ncnc2nc[nH]c12 [SKF-31736] | 0 | 0 | 0 | 43 | 0 | 0 | 38 | 0 | 1 | 28 | 0 | 3 | 23 | 12 | 15 | 0 | 0 | 0 | 0 | 0
5 | N#CC1(c2cccc(C(=O)Nc3cccc(Oc4ccc5nc(NC(=O)C6CC6)sc5n4)c3)c2)CC1 | 92 | 0 | 0 | 12 | 0 | 0 | 0 | 0 | 24 | 0 | 38 | 98.3 | 6 | 0 | 0 | 78 | 40 | 32 | 0 | 0
6 | CCOc1nccc(-c2c(-c3ccc(F)cc3)ncn2C2CCNCC2)n1 [SB-249175] | 6 | 8 | 40 | 11 | 3 | 0 | 15 | 14 | 0 | 49 | 0 | 0 | 59 | 44 | 44 | 6 | 12 | 0 | 65 | 0
7 | COc1cc(Nc2nccc(N3CCC(NC(=O)Nc4ccc5c(c4)OCO5)C3)n2)cc(OC)c1OC (centres unmarked) [GSK1379766] | 36 | 21 | 0 | 0 | 0 | 8 | 0 | 0 | 0 | 2 | 0 | 0 | 0 | 0 | 16 | 0 | 78 | 0 | 26 | 0
8 | COc1cc(Nc2nccc(N3CCC(NS(=O)(=O)c4ccc(NC(C)=O)cc4)CC3)n2)cc(OC)c1OC [GSK1379825] | 67 | 44 | 0 | 0 | 62 | 44 | 0 | 0 | 0 | 10 | 0 | 0 | 0 | 0 | 15 | 0 | 86 | 0 | 0 | 0
9 | COc1cccc(CC(=O)N2CCc3cc(-c4cn(C)c5ncnc(N)c45)ccc32)c1 [GSK2608899] | 9 | 31 | 70 | 0 | 0 | 0 | 9 | 0 | 0 | 15 | 0 | 0 | 0 | 0 | 22 | 56 | 55 | 3 | 6 | 17
10 | COc1ccc(NC(=O)c2ccoc2)cc1-c1ccc(C(=O)NCC2CC2)cc1 [GW810437] | 0 | 0 | 0 | 24 | 0 | 0 | 0 | 0 | 0 | 26 | 23 | 26 | 5 | 18 | 7 | 6 | 0 | 31 | 13 | 0
